Measured values taken from PubChem BioAssay.
Records with an inconclusive call do not appear. The source made the active and inactive calls. The limit is not given here; nearly all actives have AC50 up to about 30 µM.

Assay: growth inhibition of DIPG cells – cell-based, MIPE4.0 library, CellTiter-Glo luminescence, qHTS (AID 1347066);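 also: cells exposed to compound for 48 hours before readout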
Conditions: SU-DIPG-VI viability, CellTiter-Glo ATP luminescence

| SMILES | outcome | AC50 |
| --- | --- | --- |
| COc1ccc2c(c1)CC[C@@H]1[C@@H]2CC[C@]2(C)[C@@H](NCCCCCCN3C(=O)C=CC3=O)CC[C@@H]12 | inactive |  |
| CC1(C)CCC2=C(O1)c1ccccc1C(=O)C2=O |  | 20.9 µM (active) |
| Nc1nc(Nc2ccc(S(N)(=O)=O)cc2)nn1C(=O)c1c(F)cccc1F | inactive |  |
| C/C(O)=C(\C#N)C(=O)Nc1ccc(C(F)(F)F)cc1 | inactive |  |
| O=C(Nc1ccccc1-c1cn2c(CN3CCNCC3)csc2n1)c1cnc2ccccc2n1 |  | 10.5 µM (active) |
| C[C@H]1[C@H](O)O[C@@H]2O[C@@]3(C)CC[C@H]4[C@H](C)CC[C@@H]1[C@@]24OO3 | inactive |  |
| COc1cc(C(C)C)c(Oc2cnc(NC(CO)CO)nc2N)cc1I | inactive |  |
| COc1ccc(-c2ccc3c(N4CCOCC4)nc(N4C[C@@H](C)O[C@@H](C)C4)nc3n2)cc1CO | inactive |  |
| CC(C)c1cc(C(C)C)c(CC(=O)NS(=O)(=O)Oc2c(C(C)C)cccc2C(C)C)c(C(C)C)c1 |  | 10.5 µM (active) |
| CN1N=C(N)c2cn([C@@H]3O[C@H](COP(=O)(O)O)[C@@H](O)[C@H]3O)c3ncnc1c23 |  | 0.132 µM (active) |
| COc1cc(C)c(Sc2cnc(NC(=O)c3ccc(CNC(C)C(C)C)cc3)s2)cc1C(=O)N1CCN(C(C)=O)CC1 (stereo not drawn) |  | 14.8 µM (active) |
| COc1cc(F)c(C(C)C)cc1-c1ccc(C(F)(F)F)cc1CN1C(=O)O[C@H](c2cc(C(F)(F)F)cc(C(F)(F)F)c2)[C@@H]1C | inactive |  |
| CCOc1cc2ncc(C#N)c(Nc3ccc(OCc4ccccn4)c(Cl)c3)c2cc1NC(=O)/C=C/CN(C)C | inactive |  |
